“And” between values parts separate entries of the source, which are not always exact repeats. Equal values may be shown once. Inconclusive results are not listed. The source made the active and inactive calls. Unless noted, calls come from the whole dose curve; as a rule, active = well fitted activation curve with a large enough effect; inconclusive = small, poorly fitted or top-dose-only effect; inactive = flat fitted curve, though single readings scatter.
Test: Confirmation and Secondary Assay for Modulators of Hemoglobin Beta Chain Splicing at IVS2 654 locus (AID 910);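 note: HeLa cells stably carrying EGFP split by mutant beta-globin IVS2-654 intron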
Conditions: HeLa EGFP-654 splicing reporter, GFP fluorescence, 48 h; series mostly up to 46.1 µM; activation (splicing correction): at the top concentration
How it was run: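 HeLa cells stably expressing EGFP interrupted by β-globin IVS2-654 intron, seeded overnight in Opti-MEM/2% FCS, then treated 2 days at 37 °C. Restored splicing read as total peak GFP intensity per well by laser scanning cytometry (488 nm excitation, 500–520 nm emission); 500 nM antisense PNA as control.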
Note: % of control where 0% means no effect.

Activation (splicing correction), inactive:
CC(=O)N1CCN(c2ccc(OCC3CO[C@@](Cn4ccnc4)(c4ccc(Cl)cc4Cl)O3)cc2)CC1 (stereo not given in full) -4.91%, CC(=O)[C@]1(O)CCC2C3CC(C)C4=CC(=O)C=CC4(C)[C@@]3(F)C(O)C[C@]21C (stereo not given in full) -1.29%, CC(C)(C)NCC(O)COc1cccc2c1CC(O)C(O)C2 (stereo not given) -2.52%, CC(C)CC1C(=O)N2CCCC2C2(O)O[C@@](NC(=O)C3C=C4c5cccc6[nH]c(Br)c(c56)CC4N(C)C3)(C(C)C)C(=O)N12 (stereo not given in full) -8.85%, Nc1ncn(C2OC(CO)C(O)C2O)c(=O)n1 (stereo not given) -5.89%, CC1CC2C3CC(F)C4=CC(=O)C=C[C@@]4(C)[C@@]3(F)C(O)C[C@]2(C)[C@]1(O)C(=O)COC(=O)C(C)(C)C (stereo not given in full) -1.46%

Test: qHTS Assay for Identification of Small Molecule Agonists for Hypoxia Response Element Signaling Pathway (AID 914; active = well fitted activation curve with a large enough effect in the signal ratio, with a control signal flat, not every such curve was filed as active; the % refers to the signal ratio)
Conditions: ME-180 (cervical carcinoma) HRE-bla reporter, beta-lactamase ratio, CoCl2, 17 h; hits give high values
How it was run: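 Compounds in a titration series were added to ME-180 reporter cells alongside an EC50 level of CoCl2. After 17 hours, beta-lactamase activity was read as the 460nm/530nm emission ratio of CCF4, giving AC50 values.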

activation, inactive:
CC(C)CO/N=C1/C[C@@H](O)[C@@H](O)[C@@H]2[C@@H]3C(=O)N(C4CCCCC4)C(=O)[C@H]3CC[C@H]12 -3.43%, Cc1cc2c(nc1C)CCCCN2C[C@H](O)CN1CCCc2nc(-c3ccc(Br)cc3)ccc21 -0.373%, CCN1C(=O)[C@H]2[C@H]3[C@H](O)[C@H](O)C/C(=N/OCc4ccccc4)[C@H]3CC[C@@H]2C1=O 7.18%, COC(=O)C/C=C\[C@@H](C)[C@H]1C=C[C@H](O)[C@@H](CO)O1 10.7%, CC(C)[C@@H](OCc1ccccc1)[C@H](C)/C=N\OC[C@@H](O)[C@@H]1O[C@@H]2OC(C)(C)O[C@@H]2[C@H]1O 7%, C#CCCCO/N=C1/C[C@@H](O)[C@@H](O)[C@@H]2[C@@H]3C(=O)N(c4cccc(Oc5ccccc5)c4)C(=O)[C@H]3CC[C@@H]12 -6.82%, C[C@H](c1ccccc1)N1C(=O)[C@H]2[C@@H]3[C@H](O)[C@H](O)CC(=O)[C@H]3CC[C@H]2C1=O 0.807%, COC(=O)C(C(=O)OC)[C@@H]1CCCC(=O)C1 -2.41%, Cc1ccc2nc3nc4ccc[nH]c4cc3c2c1 -21.2%, c1ccc([C@H]2NCCc3c2[nH]c2ccccc32)cc1 -22.5%, CCN1C(=O)[C@H]2[C@H]3[C@H](O)[C@H](O)C/C(=N/OCc4ccccc4)[C@@H]3CC[C@@H]2C1=O -12.3%, CC(C)[C@@H](OCc1ccccc1)[C@H](C)/C=N\OC[C@@H](C)[C@H](OCc1ccccc1)C(C)C -1.89%, CC(C)=CCC/C(C)=C/CO/N=C1/C[C@@H](O)[C@@H](O)[C@@H]2[C@@H]3C(=O)N(c4cccc(Oc5ccccc5)c4)C(=O)[C@H]3CC[C@@H]12 6.84%, O=C(N/N=C1/C[C@@H](O)[C@@H](O)[C@@H]2[C@@H]3C(=O)N(c4cccc(Oc5ccccc5)c4)C(=O)[C@H]3CC[C@H]12)OCc1ccccc1 9.49%, CC(C)C(=O)N[C@H]1CCCN1C(=O)/C=C\c1ccccc1 4.87%, C/C(CCN1CCCc2nc(C)c(C)cc21)=N\O[C@@H](C)c1cn([C@@H]2COC[C@@H]2O)nn1 8.15%, CC(C)=CCC/C(C)=C/CO/N=C1/C[C@@H](O)[C@@H](O)[C@@H]2[C@@H]3C(=O)N(c4cccc(Oc5ccccc5)c4)C(=O)[C@H]3CC[C@H]12 7.14%, COc1ccc(COC(=O)N/N=C2/C[C@@H](O)[C@@H](O)[C@@H]3[C@@H]4C(=O)N(Cc5ccc6c(c5)OCO6)C(=O)[C@H]4CC[C@@H]23)cc1 0.811%, CSCC[C@@H]1NC(=O)C/C=C\[C@@H](C)COC(=O)[C@@H](C)COC1=O -8.61%, CO[C@H]1COC(=O)[C@@H](C)COC(=O)[C@H](C)NC(=O)C/C=C\[C@H]1C -4.15%, CCN1C(=O)[C@H]2[C@@H]3[C@H](O)[C@H](O)CC(=O)[C@H]3CC[C@H]2C1=O -3.64% and -8.67%, CC(C)[C@H](NC(=O)OC(C)(C)C)[C@@H](O)CC(=O)C(C)(C)C 3.44%, O=C(N/N=C1/C[C@@H](O)[C@@H](O)[C@@H]2[C@@H]3C(=O)N(c4cccc(Oc5ccccc5)c4)C(=O)[C@H]3CC[C@@H]12)OCc1ccccc1 -0.0366%, COC(=O)C/C=C\[C@@H](C)[C@@H]1C=C[C@H](OC(C)=O)[C@H](COC(C)=O)O1 1.52%

Source: PubChem BioAssay (NCATS)
